Experimental data taken from PubChem BioAssay (Tox21).
Values joined by “and” are separate entries in the source; they are usually repeats but may differ in a detail not shown here. Equal values may be shown once. Inconclusive results are not listed. Where a structure was tested more than once in an assay, its records may differ in their call. Active and inactive are the calls of the source. The call rests on the fitted dose curve; in most records, active means well fitted activation curve with a large enough effect in the repeat runs; inconclusive means weak or mixed curves, or effect the other way; inactive means no such curve, though single readings can be large or run the other way. Positions of bridges follow the written chain, without caps; N, C: chain ends. Non-standard residues stand in square brackets, D forms with d. Residues, ends and D or L forms follow the SMILES beside them. *: point of attachment. X1 = CC[C@@H](C)[C@@H](N)C1=N[C@H](C(=O)*)CS1; d(aIle) = CC[C@H](C)[C@@H](N)C(=O)O; dOrn = NCCC[C@@H](N)C(=O)O

Target: Estrogen receptor (Homo sapiens) (UniProt P03372)
Sequence (P03372 whole entry, looked up): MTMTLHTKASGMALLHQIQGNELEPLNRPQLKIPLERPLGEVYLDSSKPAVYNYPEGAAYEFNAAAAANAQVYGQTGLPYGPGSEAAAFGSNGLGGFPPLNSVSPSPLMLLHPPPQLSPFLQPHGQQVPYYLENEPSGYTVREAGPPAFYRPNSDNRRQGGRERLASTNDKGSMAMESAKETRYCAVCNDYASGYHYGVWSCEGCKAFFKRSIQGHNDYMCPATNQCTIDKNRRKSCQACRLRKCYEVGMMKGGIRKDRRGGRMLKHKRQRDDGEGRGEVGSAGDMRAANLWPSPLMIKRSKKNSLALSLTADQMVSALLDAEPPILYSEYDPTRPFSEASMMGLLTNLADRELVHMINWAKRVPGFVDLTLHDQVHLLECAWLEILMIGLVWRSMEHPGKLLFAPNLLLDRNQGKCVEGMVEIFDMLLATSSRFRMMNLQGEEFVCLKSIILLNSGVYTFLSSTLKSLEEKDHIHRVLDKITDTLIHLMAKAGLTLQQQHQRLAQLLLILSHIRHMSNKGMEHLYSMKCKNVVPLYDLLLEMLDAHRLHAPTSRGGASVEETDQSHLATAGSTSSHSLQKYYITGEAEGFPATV
Test: qHTS assay to identify small molecule agonists of the estrogen receptor alpha (ER-alpha) signaling pathway using the BG1 cell line (AID 743079); further: nearly all actives have a fitted effect of over 20% in size
Conditions: BG1Luc4E2 cells, ERE-luciferase agonist, 22 h; series mostly up to 70.3 µM; activation: at the top concentration
On the % scale 0 is the no-effect control and ±100 the full control effect; potency means the concentration at half of the fitted maximal effect.

For Cc1cnc(C(=O)O)c[n+]1[O-], which Potency is on record?
Its Potency is “inactive”.

C=CC1=C(C(=O)O)N2C(=O)[C@@H](NC(=O)/C(=N/OCC(=O)O)c3csc(N)n3)[C@H]2SC1 (stereo in doubt) was tested. Which “activation” value did it give?
The value was 1.48% [at 32.5 µM] (inactive).

How did the “activation” value turn out when O=P(O)(O)C(O)(Cn1ccnc1)P(=O)(O)O was run?
The value was -0.949% (inactive).

With C=CC[N+]1([C@H]2C[C@H]3[C@@H]4CC[C@H]5C[C@H](O)[C@@H](N6CCOCC6)C[C@]5(C)[C@H]4CC[C@]3(C)[C@H]2OC(C)=O)CCCC1 as the compound, how does the Potency read?
Its Potency is 26.6 µM (active).

For CC[C@@H](C)[C@@H](N)C1=N[C@H](C(=O)N[C@@H](CC(C)C)C(=O)N[C@@H](CCC(=O)O)C(=O)N[C@@H](C(=O)N[C@@H]2CCCCNC(=O)[C@@H](CC(N)=O)NC(=O)[C@@H](CC(=O)O)NC(=O)[C@@H](Cc3cnc[nH]3)NC(=O)[C@@H](Cc3ccccc3)NC(=O)[C@@H]([C@H](C)CC)NC(=O)[C@@H](CCCN)NC2=O)[C@@H](C)CC)CS1 (X1-LE[d(aIle)][dK][dOrn][dI][dF][dH][dD][dN]; lactam 4-C), which Potency is on record?
The Potency was 4.03 µM (active) and inactive.

Which “activation” value does the source give for Nc1cc(Cl)c(NC2=NCCN2)c(Cl)c1 here?
The value was 0.915% (inactive).

For CCOc1ccc(NC(=S)Nc2ccc(OCC)cc2)cc1, which “activation” value is on record?
Its value is 3.15% (inactive).

How did the “activation” value turn out when CCc1ncnc2cc(OC)c(OC)cc12 was run?
Its value is 1.6% (inactive).

How did the Potency turn out when Cc1cc(=O)c(C(=O)N[C@@H](C(=O)N[C@@H]2C(=O)N3C(C(=O)O)=C(CSc4nnnn4C)CS[C@H]23)c2ccc(O)cc2)c[nH]1 was run?
The Potency was 23.7 µM (active).

For CC12CCC(C[N+](C)(CCC[N+](C)(C)C)C1)C2(C)C (configuration not stated), which “activation” value is on record?
Its value is 1.88% (inactive).

For CN1C(=O)C[C@@H](C(=O)N[C@@H](Cc2cnc[nH]2)C(=O)N2CCC[C@H]2C(N)=O)NC1=O, which “activation” value is on record?
The value was 1.56% (inactive).

With COC(=O)[C@H]1[C@H]2C[C@H]3c4[nH]c5ccccc5c4CCN3C[C@H]2CC[C@@H]1O as the compound, how does the “activation” value read?
Its value is -11.2% (inactive).

CC[C@@H](C)[C@H](N)C(=O)O was tested. Which Potency did it give?
Its Potency is 26.6 µM (active).

For C/C(=C(/CCO)SSCC1CCCO1)N(C=O)Cc1cnc(C)nc1N (configuration not stated), which Potency is on record?
Its Potency is “inactive”.

For C=C(Nc1ccc(OCC)cc1)Nc1ccc(OCC)cc1, which Potency is on record?
The Potency was “inactive”.

Which “activation” value does the source give for O=C(O)/C=C/C(=O)Nc1ccc(S(=O)(=O)Nc2nccs2)cc1 here?
The value was -0.759% (inactive).

With CC(C)=CCC/C(C)=C/CC/C(C)=C/CC/C(C)=C/CC1=C(C)C(=O)c2ccccc2C1=O as the compound, how does the Potency read?
Its Potency is “inactive”.

How did the “activation” value turn out when CO/N=C(\C(=O)N[C@@H]1C(=O)N2C(C(=O)O)=C(CSc3nc(C)c(CC(=O)O)s3)CS[C@H]12)c1csc(N)n1 was run?
The value was 29.3% (inactive).

With COc1ccc(/C=C/C(=O)O)cc1 as the compound, how does the “activation” value read?
Its value is 3.47% (inactive).

With CO/N=C(\C(=O)N[C@@H]1C(=O)N2C(C(=O)[O-])=C(C[n+]3cccc4c3CCC4)CS[C@H]12)c1csc(N)n1 as the compound, how does the “activation” value read?
Its value is 2.24% (inactive).

NCC1CCC(C(=O)O)CC1 (configuration not stated) was tested. Which “activation” value did it give?
The value was 1.46% [at 32.5 µM] (inactive).

CCN(CC)CCOC[C@H]1O[C@@H](O)[C@H](OCCN(CC)CC)[C@@H](O)[C@@H]1O was tested. Which “activation” value did it give?
The value was -0.325% (inactive).

Which “activation” value does the source give for CCC(=O)OC(OP(=O)(CCCCc1ccccc1)CC(=O)N1C[C@H](C2CCCCC2)C[C@H]1C(=O)O)C(C)C (some centres not stated) here?
Its value is 10.9% (inactive).

Which Potency does the source give for CC(C)=CCC/C(C)=C/CC/C(C)=C/CC/C=C(\C)CC/C=C(\C)CCC=C(C)C here?
Its Potency is “inactive”.

For CCCCCCCCCC(=O)NO, which Potency is on record?
The Potency was “inactive”.

With NCCO/C=C/[C@H](N)C(=O)O as the compound, how does the Potency read?
The Potency was 26.6 µM (active).

Which “activation” value does the source give for N=C(N)n1cccn1 here?
Its value is 7.59% (inactive).

With Nc1c(CC(=O)O)cccc1C(=O)c1ccccc1 as the compound, how does the Potency read?
Its Potency is “inactive and 10.6 µM (active)”.

With Cc1ccc(C(C)(C)c2ccc(C)cc2)cc1 as the compound, how does the “activation” value read?
The value was -10.1% (inactive).

Which “activation” value does the source give for CO[C@H]1C[C@H](O[C@H]2[C@H](C)[C@@H](O[C@@H]3O[C@H](C)C[C@H](N(C)C)[C@H]3O)[C@@H](C)C[C@]3(CO3)C(=O)[C@H](C)[C@@H](O)[C@@H](C)[C@@H](C)OC(=O)[C@@H]2C)O[C@@H](C)[C@@H]1O here?
The value was 19.6% [at 32.5 µM] (inactive).

Which Potency does the source give for CC[C@H]1OC(=O)C[C@@H](O)[C@H](C)[C@@H](O[C@@H]2O[C@H](C)[C@@H](O[C@H]3C[C@@](C)(O)[C@@H](O)[C@H](C)O3)[C@H](N(C)C)[C@H]2O)[C@@H](CC=O)C[C@@H](C)C(=O)/C=C/C(C)=C/[C@@H]1CO[C@@H]1O[C@H](C)[C@@H](O)[C@@H](OC)[C@H]1OC here?
Its Potency is “inactive”.

How did the Potency turn out when O=C1c2c(O)cccc2[C@H]([C@@H]2O[C@H](CO)[C@@H](O)[C@H](O)[C@H]2O)c2cc(CO)cc(O)c21 was run?
Its Potency is 13.3 µM (active) and inactive.
